Drawing on PubChem BioAssay AID623911 (Vanderbilt High Throughput Screening Facility, 2012), this text covers manual score for 102 compounds.

The structures appear in SMILES notation. Hit rate of the full screen: of about 2,100 compounds, about 770 (37%) were called active. Some of the results follow. A number with no mark means an inactive call.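 The calls were made as follows: active = by-eye trace score of 1 for enhancers or -1 for inhibitors, so actives lie on both sides (some results past the limit were not filed as active); inactive = score 0, or 3 fluorescent, or 4 baseline rise.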

For the test, the target named is G protein-activated inward rectifier potassium channel 2 (Homo sapiens) + G protein-activated inward rectifier potassium channel 1 (Homo sapiens) (UniProt P48051+P48549). Kind of test: GIRK1/2 thallium flux modulators, retest, confirmation, cell-based, HEK293 rmGlu8/hGIRK1/2, FluoZin-2 (AID 623911). Particulars: HEK293 rmGlu8/hGIRK1/2, thallium flux FluoZin-2; actives lie on both sides; glutamate co-added at its EC20 level.
Chain of G protein-activated inward rectifier potassium channel 2 (Homo sapiens) + G protein-activated inward rectifier potassium channel 1 (Homo sapiens) (P48051 whole entry, looked up): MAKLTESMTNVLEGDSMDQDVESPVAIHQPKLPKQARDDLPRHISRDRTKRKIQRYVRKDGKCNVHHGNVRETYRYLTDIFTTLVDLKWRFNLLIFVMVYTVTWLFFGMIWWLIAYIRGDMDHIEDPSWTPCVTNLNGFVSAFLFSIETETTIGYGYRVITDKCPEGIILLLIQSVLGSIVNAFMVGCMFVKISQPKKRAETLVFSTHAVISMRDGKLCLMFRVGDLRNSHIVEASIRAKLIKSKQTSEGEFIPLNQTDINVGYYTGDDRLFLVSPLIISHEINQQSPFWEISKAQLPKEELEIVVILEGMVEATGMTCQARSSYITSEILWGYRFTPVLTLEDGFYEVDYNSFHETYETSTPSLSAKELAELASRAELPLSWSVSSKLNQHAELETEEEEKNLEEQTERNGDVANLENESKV
Chain of G protein-activated inward rectifier potassium channel 2 (Homo sapiens) + G protein-activated inward rectifier potassium channel 1 (Homo sapiens) (P48549 whole entry, looked up): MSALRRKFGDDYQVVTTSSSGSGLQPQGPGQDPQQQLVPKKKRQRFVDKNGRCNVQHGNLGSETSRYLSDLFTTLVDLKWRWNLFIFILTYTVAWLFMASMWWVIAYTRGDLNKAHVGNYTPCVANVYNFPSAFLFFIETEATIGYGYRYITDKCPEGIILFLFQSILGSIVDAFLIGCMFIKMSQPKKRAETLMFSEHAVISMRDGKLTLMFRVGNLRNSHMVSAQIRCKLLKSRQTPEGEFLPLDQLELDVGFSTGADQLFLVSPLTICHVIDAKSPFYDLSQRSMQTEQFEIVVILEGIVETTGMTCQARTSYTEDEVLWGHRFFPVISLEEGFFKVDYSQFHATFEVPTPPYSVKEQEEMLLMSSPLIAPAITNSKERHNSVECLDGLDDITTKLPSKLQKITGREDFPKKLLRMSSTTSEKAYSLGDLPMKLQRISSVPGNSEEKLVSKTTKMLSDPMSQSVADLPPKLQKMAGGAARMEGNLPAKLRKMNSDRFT
In the case of `Clc1ccc2c(c1)C(N1CCNCC1)Cc1ccccc1S2` (configuration not stated), the manual score was -1 (active). For `CC(C)n1c(O)c(N=Nc2ccccn2)c2ccccc21`, the manual score is 0. Next, `O=C(CSc1nc(CCC2CCCC2)nc2ccccc12)NCc1ccc2c(c1)OCO2`: 1 (active); `C=C(C)CNC(=S)N/N=C(\C)c1ccc(Cl)s1`: 1 (active); `N#Cc1nc(COc2ccccc2)oc1N1CCN(c2cccc(Cl)c2)CC1`: 0.

Regarding `O=C(/C=C/c1ccccc1)c1cc(Br)ccc(=O)c1O`, the manual score was 1 (active). Next, `Fc1ccc(NC(=S)NN=C2CCCCCC2)cc1`: 0; `COC(=O)c1ccc(CSc2nnc(Nc3ccccc3OC)s2)o1`: 0. `Cc1cc(N2CCOCC2)n2nc(C)c(-c3ccccc3)c2n1`: the manual score is 0. For the compound `O=C(NC(=S)Nc1ccccn1)c1cc(-c2ccccc2)nc2ccccc12`, the manual score was 0.5. Turning to `CCOC(=O)C1=C(NC(=S)NC(=O)c2ccccc2)c2ccccc2CC1(C)C`, the manual score is 0.

Consider `COC(=O)c1cc2sccc2n1CC(=O)N1CCCc2ccccc21`, for which the manual score was -1 (active). For `O=[n+]1c2c(n([O-])c3cc(F)c(N4CCCC4)cc31)CCC2`, the manual score was 3.

Take `Cc1ccc(C(=O)Nc2cnc3ccccn3c2=O)cc1`: the manual score is 0.

For `CCc1nnc(NC(=O)CSc2nnc(C3CCCCC3)n2-c2cccc(Cl)c2)s1`, the manual score was 0. The result for `Cc1c(C(=O)NCc2cccnc2)oc2ccc(S(=O)(=O)N3CCC4(CC3)OCCO4)cc12` reads 0; that for `O=C(Oc1c(Cl)cc(Cl)c2cccnc12)c1ccco1`, 1 (active). Next, `O=[n+]1c2c(n([O-])c3cc(F)c(N4CCCC4)cc31)CCCC2`: 3; `CC1(C)CC2CC(C)(CN2c2ncnc3ccccc23)C1` (configuration not stated): -1 (active).

`COc1ccc(C)cc1NC(=O)C(=O)NNC(=O)c1ccco1`: the manual score is 1 (active). Regarding `CC(/C=N/n1c(-c2ccco2)n[nH]c1=S)=C\c1ccccc1`, the manual score is 0. Next, `Cc1ccc(-c2csc3ncnc(N4CCN(C(=O)c5ccccc5)CC4)c23)cc1`: -1 (active); `O=C(NC(=S)Nc1nc2ccccc2s1)c1ccco1`: 1 (active).

Consider `Cc1cccc(C)c1NC(=O)C(NC(=O)c1ccccn1)c1ccc([N+](=O)[O-])cc1` (configuration not stated), for which the manual score was 0.

Regarding `CC(C)C(=O)OCC(=O)Nc1ccc(N=Nc2ccccc2)cc1`, the manual score was 0. With `O=C(c1ccccc1)N1CCCc2ccccc21`, the manual score is 0. The result for `Fc1ccc(CSc2nc3ccccc3[nH]2)c2ccccc12` reads 1 (active). Next, `O=c1c2c3c(sc2nc2n1CCCCC2)CCCCC3`: 0. Next, `CCc1cc2cccc(C)c2nc1SCC(=O)c1ccc(NC(C)=O)cc1`: 0; `CCOC(=O)C1=C(C)NC2=C(C(=O)C(C(=O)OCC)C(c3ccccc3OC)C2)C1c1ccccn1` (configuration not stated): 0; `C=C(C)C1CC=C(C)/C(=N/NC(=S)Nc2ccccc2)C1` (configuration not stated): 0. Regarding `N#CC1=C(N)SC(N)=C(C#N)C1c1c(Cl)cccc1Cl`, the manual score is -1 (active). The result for `CCOc1ccccc1NC(=O)Nc1cccc(C(C)=O)c1` reads 0; that for `Cc1cccc2c(=O)cc(C)n(CC(=O)N3CCCCC3)c12`, 0; that for `O=C(CCN1C(=O)COc2ccccc21)NCCCN1CCc2ccccc2C1`, 0.

Take `O=C(NC(=S)NNC(=O)c1cccs1)c1ccc(Br)o1`: the manual score was 1 (active). The result for `CC(=C/c1ccccc1)/C=N/n1c(-c2ccco2)n[nH]c1=S` reads 0; that for `c1cc2c(cc1C1=Nn3c(nnc3C3CCCCC3)SC1)OCO2`, 0; that for `CC(C)C1Cc2c(sc3c2c(=O)n(Cc2ccccc2)c2nncn32)CO1` (configuration not stated), 1 (active).

`COc1ccc(S(=O)(=O)NCCCCCC(=O)NCCCN2CCOCC2)cc1`: the manual score is 0. The result for `CO/N=C(\Cn1ncc(N2CCCC2)c(Cl)c1=O)c1ccc(Cl)cc1` reads -1 (active); that for `COc1ccc(CO/N=C/c2c(C)[nH]c(=O)[nH]c2=O)cc1`, 0; that for `CCc1cc(C(=O)NNC(=S)Nc2cc(C)ccc2C)cs1`, 1 (active).

In the case of `CCc1ccc(/C=C/C(=O)C2C(=O)c3ccccc3C2=O)cc1`, the manual score is 1 (active). `O=C(Nc1nnc(-c2ccc3c(c2)CCCC3)o1)c1ccccc1Cl`: the manual score is 1 (active). The result for `CCOC(=O)c1c2n(c3c(NCc4ccccc4)ncnc13)CCCC2` reads -1 (active). Next, `CCN(CC(=O)c1c(N)n(C)c(=O)n(C)c1=O)c1cccc2ccccc12`: 0; `CCCCn1c(-c2csc3c2CCC(C)C3)n[nH]c1=S` (configuration not stated): 0. Turning to `CCOC(=O)C(C)Oc1ccc2c(CC)cc(=O)oc2c1C` (configuration not stated), the manual score is 0. Next, `CCCC(=O)Nc1ccccc1N1CCN(C(=O)c2ccccc2)CC1`: -0.5.

Take `CCN(CC)c1ccc2c(c1)OC(N)=C(C#N)C2c1cccnc1` (configuration not stated): the manual score is 3. On to `O=C(COC(=O)C1CC(=O)N(Cc2ccccc2)C1)Nc1ccc2c(c1)OCO2` (configuration not stated), for which the manual score is 0. On to `COC(=O)c1nc(NC(C)=O)n[nH]1`, for which the manual score is 0. As to `Cc1ccc(/C=C/C(=O)c2ccccc(=O)c2O)cc1C`, the manual score was 1 (active). Next, `Cc1c(Cl)cccc1NC(=S)/C(=C(\[O-])c1ccc(Cl)s1)[n+]1ccccc1`: 0.

Regarding `CCCCCCn1cnc2c(c1=O)c1nc3ccccc3nc1n2/N=C/c1ccco1`, the manual score was 0. For the compound `CC(C)C(=O)Nc1cccc(NC(=O)c2cc3ccccc3o2)c1`, the manual score was 0. The result for `COC(=O)c1cc(CSc2nc3ccc(C)cc3[nH]2)oc1C` reads -1 (active). The result for `O=C(c1ccc(Br)o1)N1CCN(c2ccc3nnc(-c4ccc(F)cc4)n3n2)CC1` reads 0; that for `CC(C)Cn1c2c(c(O)c(C(=O)Nc3ncccc3O)c1=O)CCCC2`, 0.

`O=C(Nc1ccc(CN2CCOCC2)cc1)c1cc2ccccn2n1`: the manual score is 0.

`CCOC(=O)c1c(NC(=O)C2C3C=CC(C3)C2C(=O)O)sc2c1CCC(CC)C2` (configuration not stated): the manual score is 0. For the compound `O=C(CC(O)(C(F)(F)F)C(F)(F)F)Nc1ccc(Cl)c(Cl)c1`, the manual score is 0.

For `COC(=O)C1CCCN1C(=O)c1cccs1` (configuration not stated), the manual score was 0. Take `CCOC(=O)c1ccc(NC(=O)N2CCN(Cc3cccc(F)c3)CC2)cc1`: the manual score is -1 (active). `O=C1CC(c2ccco2)Sc2nc3ccccc3n21` (configuration not stated): the manual score was 0. In the case of `O=C(CSCc1ccccc1)N=Nc1c(O)[nH]c2ccccc12`, the manual score is 0. Next, `CCCc1ccc(C(=O)N2CCN(c3ccccc3OCC)CC2)cc1`: -1 (active); `COc1cc(OC)cc(C(=O)NC(=S)N2CCN(c3ccc(C(F)(F)F)cc3[N+](=O)[O-])CC2)c1`: 1 (active); `C/C(=N\NC(=O)c1ccc(Cl)cc1)c1ccc(Br)s1`: 0.5. Next, `FC(F)(F)c1ccc2nnc(-c3c(Cl)cccc3Cl)n2c1`: 0; `COc1ccc(/C=C/c2nc3sc4c(c3c(=O)o2)CCC4)cc1`: 3. The result for `O=C1c2ccccc2NC(c2ccc(-c3ccc(Br)cc3)o2)N1O` (configuration not stated) reads 0.5; that for `Cc1nc(C)c(C(=O)Nc2ccc(Oc3ccccc3)cc2)o1`, 1 (active); that for `CC(=O)Oc1ccc2c(c1)Oc1cc(OC(C)=O)ccc1C21OC(=O)c2ccccc21`, 3. Turning to `CCCSc1nc2sc3c(c2c(=O)[nH]1)CCN(Cc1ccccc1)C3`, the manual score is 3. Turning to `Cc1cc(NC(=O)c2ccco2)ccc1NC(=O)Cc1cccs1`, the manual score is 0. Next, `Cc1ccc(C)c(NC(=S)NNC(=O)c2csc3c2CCC(C)C3)c1` (configuration not stated): 1 (active). Take `COc1ccccc1-n1cnnc1SCC(=O)c1cc(C)n(Cc2cccs2)c1C`: the manual score is -1 (active). The result for `O=C(Nc1nnc(-c2ccccc2Cl)o1)c1nc2ccccc2s1` reads 1 (active). The result for `COc1ccc(S(=O)(=O)N(CCc2ccccc2)CC(=O)O)cc1` reads 0.

Regarding `COc1ccc(Nc2nc(N)nc(CSc3nnc(C)s3)n2)cc1`, the manual score is 0.

As to `Cc1cc(C)c2c(c1)/C(=N/NC(=S)Nc1ccc(F)cc1)CCC2`, the manual score was 0.

Regarding `CC(=O)C1=C(C)NC(SCC(=O)c2ccc(Cl)cc2Cl)=C(C#N)C1c1ccco1` (configuration not stated), the manual score was -1 (active). Regarding `O=C(Nc1ccccc1-c1nnn(CC(=O)N2CCc3ccccc3C2)n1)C1CCC1`, the manual score was 0. Consider `CC(C)(C)CC(C)(C)NCC(O)COc1c(F)cc(Br)cc1F` (configuration not stated), for which the manual score was -1 (active).

`COc1ccc(/C=C2\SC(=O)NC2=S)cc1OC`: the manual score is 1 (active). As for `Cc1csc(NC(=S)Nc2cccc(Cl)c2)n1`, the manual score was 1 (active). Take `O=C(Oc1ccccc1C(=S)N1CCCCC1)c1cc([N+](=O)[O-])cc([N+](=O)[O-])c1`: the manual score was -1 (active).

With `CCN1c2ccccc2-c2nc3ccccc3n2C1c1ccco1` (configuration not stated), the manual score is 0. For `CC(C)CCn1c(CN2CCN(Cc3ccccc3)CC2)nc2c1c(=O)[nH]c(=O)n2C`, the manual score was -1 (active). Regarding `O=C(NNC(=O)c1sccc1-n1cccc1)c1cccc(Cl)c1`, the manual score was 1 (active). On to `CCOC(=O)C1=C(C)NC2=C(C(=O)C(C(=O)OCC)C(c3cccc(OC)c3)C2)C1c1ccccn1` (configuration not stated), for which the manual score was 0. `COC(=O)C1=NN(C(=O)c2ccc(Cl)cc2)C(O)(c2ccccc2)C1` (configuration not stated): the manual score is 1 (active).

Regarding `Cc1ccccc1NC1=NC(=S)N(c2ccccc2)C12CCOC(C)(C)C2` (configuration not stated), the manual score is 1 (active). As for `CCOc1ccccc1N1CCN(C(=S)NC(=O)C23CC4CC(CC(C4)C2)C3)CC1`, the manual score was 0. Take `Cc1ccc(OCC(O)Cn2c(=N)n(CCN3CCCCC3)c3ccccc32)cc1` (configuration not stated): the manual score is -1 (active). Take `NC(=O)Nc1cccc2ccccc12`: the manual score was 0. Next, `COc1cccc(N(CC(=O)Nc2cccc(C(C)=O)c2)S(C)(=O)=O)c1`: 0. Regarding `CCc1cccc(NC(=O)NC2CCCCC2)c1`, the manual score was 0.5. For the compound `C=CCNc1nc(N2CCCC2)nc2ccccc12`, the manual score was -1 (active).

Consider `CCOC(=O)Cn1c(=N)n(CCOc2cccc(C)c2)c2ccccc21`, for which the manual score is -1 (active).
